These results are taken from PubChem BioAssay (EPA / NIEHS).

Inconclusive results are not listed. Activity calls are given as the source filed them. How the source made its calls, unless noted: active means hit-call score of the fitted dose curve at least 0.9, where 1 is the maximum; inconclusive means response in the unintended direction; inactive means score below 0.9. Where a SMILES comes first, the peptide text is derived from it. Bridges are numbered along the chain shown (N, C = ends). [ ]: non-standard residue; d: D form. Orn = NCCC[C@H](N)C(=O)O; Mpa = O=C(O)CCS

Assay [1] in a line: TOX21_p53_BLA_p2_viability: Viability Assessment in the Tox21 HCT-116 p53 Agonism Beta-lactamase Assay, Phase 2 (AID 2283591).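 Further: actives lower the ATP signal meaning cytotoxicity.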 In outline: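 HCT116 p53-bla cells, 4000/well, dosed after 5 h plating (217-fold dilution of DMSO stocks) and incubated 16 h at 37C. Viability taken as cellular ATP by CellTiter-Glo luminescence after 30 min RT; signal loss marks cytotoxicity.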
Assay [2] addresses Cellular tumor antigen p53 (Homo sapiens) (UniProt P04637). The experiment in a line: TOX21_p53_BLA_p2_ratio: Tox21 HCT-116 p53 Agonism Beta-lactamase Assay, Ratio, Phase 2 (AID 2283592). In outline:
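An inducible beta-lactamase reporter in HCT116 cells signals p53 pathway activation. After 16 h chemical exposure at 37C, cells load CCF4-AM substrate for 2 h at room temperature; activity is the cleaved/uncleaved emission ratio relative to DMSO.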

The nature of assay [3]: TOX21_p53_BLA_p3_viability: Viability Assessment in the Tox21 HCT-116 p53 Agonism Beta-lactamase Assay, Phase 3 (AID 2283593).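 Further: cells exposed to compound for 16 h before reading.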 In outline: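 HCT116 cells, 4000/well, dosed 5 h after plating by pin transfer (217-fold dilution from DMSO stock) and incubated 16 h at 37C, 5% CO2. Viability read as ATP luminescence with CellTiter-Glo after 30 min at room temperature.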
Assay [4] in a line: TOX21_p53_BLA_p4_viability: Viability Assessment in the Tox21 HCT-116 p53 Agonism Beta-lactamase Assay, Phase 4 (AID 2283597).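 Further: hits lower the luminescence signal meaning cytotoxicity.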 A digest of the protocol:
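Compound exposure of HCT116 cells lasts 16 h at 37C, 5% CO2, with DMSO stocks diluted 217-fold. Cellular ATP is then quantified by CellTiter-Glo luminescence after 30 min at room temperature.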

Assay [5] concerns the target Cellular tumor antigen p53 (Homo sapiens) (UniProt P04637). Description: TOX21_p53_BLA_p5_ratio: Tox21 HCT-116 p53 Agonism Beta-lactamase Assay, Ratio, Phase 5 (AID 2283599). In outline:
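HCT-116 p53-bla cells (4000/well) plated 5 h, dosed with compound (217-fold DMSO dilution) for 16 h at 37 C; CCF4-AM substrate 2 h at room temperature. Activity is the 460/530 nm emission ratio (405 nm excitation), fitted in gain-of-signal direction versus DMSO.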

Assay [6] shares this target. The experiment in a line: TOX21_p53_BLA_p4_ratio: Tox21 HCT-116 p53 Agonism Beta-lactamase Assay, Ratio, Phase 4 (AID 2283601). A digest of the protocol: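 HCT-116 p53 beta-lactamase reporter cells (4000/well) preincubated 5 h, then compound (217-fold dilution of DMSO stock) for 16 h at 37C. CCF4-AM substrate added 2 h at room temperature; 460/530 nm emission ratio fitted upward versus DMSO.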

Assay [7] is described as follows: TOX21_p53_BLA_p5_viability: Viability Assessment in the Tox21 HCT-116 p53 Agonism Beta-lactamase Assay, Phase 5 (AID 2283600). In outline:
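Counter-readout for cytotoxicity: ATP-dependent luminescence from CellTiter-Glo, read in the beta-lactamase wells after 30 min at RT, following a 16 h compound exposure at 37C.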

Assay [8] in a line: ACEA_ER_AUC_viability: ACEA Biosciences xCELLigence Real-Time Cell Analysis on Estrogen Receptor Agonism for Viability (AID 2283782).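 Further: continuous compound exposure with impedance area under curve over 80 h; hit means loss of impedance signal meaning reduced cell growth or viability.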 In outline: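 T47D cells preconditioned in phenol red-free RPMI with charcoal-stripped FBS, then dosed with 8-point 1:4 series from 100 uM (up to 0.5% DMSO). Impedance monitored up to ~80 h; area-under-curve loss versus DMSO taken as viability.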

The nature of assay [9]: CCTE_Harrill_HTTr_Viability_MCF7: CCTE's 6-hour Cell Viability Assessment for the High-Throughput Transcriptomics (HTTr) Platform, in MCF-7 cells cultured in DMEM + 10% fetal bovine serum, Harrill Lab (AID 2284010; active means hit-call score of the fitted dose curve at least 0.9, where 1 is the maximum; inactive means score below 0.9). A digest of the protocol: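 Membrane integrity was scored by high-content imaging of propidium iodide dye exclusion after a 6 h exposure across an eight-point dilution series. Data were fitted bidirectionally relative to DMSO as negative control and baseline.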

Assay [10] can be described thus: CCTE_Harrill_HTTr_Apoptosis_MCF7: CCTE's 6-hour Apoptosis Assessment for the High-Throughput Transcriptomics (HTTr) Platform, in MCF-7 cells cultured in DMEM + 10% fetal bovine serum, Harrill Lab (AID 2284011; active means hit-call score of the fitted dose curve at least 0.9, where 1 is the maximum; inactive means score below 0.9). In outline:
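Cells are dosed with test chemicals at eight concentrations and imaged 6 hours later for caspase-3/7 activity using a green fluorogenic detection reagent. Activity is fitted in both directions against DMSO controls.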

Chain of Cellular tumor antigen p53 (Homo sapiens) (P04637 whole entry, looked up): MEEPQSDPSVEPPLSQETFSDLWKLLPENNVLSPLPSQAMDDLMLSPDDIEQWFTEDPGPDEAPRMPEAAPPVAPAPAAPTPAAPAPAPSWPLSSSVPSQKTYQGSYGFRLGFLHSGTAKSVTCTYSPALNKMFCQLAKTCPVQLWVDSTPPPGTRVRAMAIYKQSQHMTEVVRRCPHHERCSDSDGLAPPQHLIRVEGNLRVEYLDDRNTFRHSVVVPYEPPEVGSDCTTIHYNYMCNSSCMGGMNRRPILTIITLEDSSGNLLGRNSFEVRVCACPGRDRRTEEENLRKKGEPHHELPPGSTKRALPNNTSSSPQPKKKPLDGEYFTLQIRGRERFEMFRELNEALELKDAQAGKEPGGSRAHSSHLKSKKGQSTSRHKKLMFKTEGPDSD

As to `CC(C)c1cc2c(cc1S(=O)(=O)O)[C@@]1(C)CCC[C@@](C)(C(=O)O)[C@@H]1CC2`, the outcome in [1], in [2], in assay [3], in assay [4], in assay [5] and in [6] was inactive.
For the molecule `CC(C)Cc1ccc(CC(=O)O)cc1`, the molecule was classed as inactive in assay [1], in [2], in [3], in assay [4], in assay [5] and in [6].
For the molecule `NC(N)=NC(=O)Cc1c(Cl)cccc1Cl`, the molecule was called inactive in assay [1], in assay [2], in assay [3], in assay [4], in assay [5] and in [7]. Besides, the outcome in assay [6] was inactive.
`S=c1nccc[nH]1`: the molecule was called inactive in assay [1], in assay [2], in assay [3], in assay [4], in assay [5] and in assay [7]. In addition, the result in assay [6] was inactive.
Turning to `NCCCC[C@H](NC(=O)[C@@H]1CCCN1C(=O)[C@@H]1CSSC[C@H](N)C(=O)N[C@@H](Cc2ccccc2)C(=O)N[C@@H](Cc2ccccc2)C(=O)N[C@@H](CCC(N)=O)C(=O)N[C@@H](CC(N)=O)C(=O)N1)C(=O)NCC(N)=O`, the molecule was called inactive in assay [1], in assay [2], in assay [3], in [4], in assay [5] and in assay [7]. Besides, the outcome in [6] was inactive.
Broadly, the AC50 is the midpoint of the concentration-response curve, whichever way the signal moves. As to `Cc1cc(N)c2cc(NC(=O)Nc3ccc4nc(C)cc(N)c4c3)ccc2n1`, the molecule was classed as inactive in assay [1], in [2], in [3], in [5], in assay [7] and in [6]. Besides, the AC50 in [4] was 29.7 µM (active).
`O=C(O)c1ccc2cc(O)ccc2c1`: the molecule was classed as inactive in [1], in [2], in assay [3], in [4], in assay [5] and in assay [6].
Take `Cc1c(C(=O)O)cccc1[N+](=O)[O-]`: the outcome in [1], in assay [2], in [3], in assay [4], in assay [5] and in assay [7] was inactive. In [6], the outcome was inactive.
For `c1ccncc1`, the molecule was classed as inactive in assay [1], in [2], in [3], in [4], in [5] and in [7]. For the same molecule, the outcome in assay [6] was inactive.
Consider `CCCCC(CC)COC(=O)C(C#N)=C(c1ccccc1)c1ccccc1` (configuration not stated), for which the result in [1], in assay [2], in assay [3], in assay [4], in assay [5] and in assay [7] was inactive. The result in assay [6] was inactive.
Consider `CCCCCCCCCOC(=O)c1ccccc1C(=O)OCCCCCCCCC`, for which the result in assay [1], in [2], in assay [3], in [4], in assay [5] and in assay [6] was inactive.
In the case of `O=C(Nc1ccccc1)Nc1ccccc1`, the molecule was classed as inactive in [1], in [2], in assay [3], in assay [4] and in assay [7].
As to `CC(C)(Oc1ccc(C2CCCc3ccccc32)cc1)C(=O)O` (configuration not stated), the outcome in assay [1], in assay [2], in assay [3], in [4] and in [7] was inactive.
`CCCc1cc(C(N)=S)ccn1`: the call in [1], in assay [2], in assay [3], in [4] and in assay [7] was inactive.
Consider `COC(=O)C1CC(=O)C(C(=O)OC)CC1=O` (configuration not stated), for which the result in assay [1], in [2], in assay [3], in assay [4] and in [6] was inactive.
As for `O=C(CCCN1CCC(C(=O)c2ccc(F)cc2)CC1)c1ccc(F)cc1`, the outcome in assay [1], in [2], in assay [3], in assay [4], in [7] and in assay [6] was inactive.
Turning to `CCN1CCN(c2cc(-c3ccc(F)cc3)c3c(n2)CCCCCC3)CC1`, the result in [1], in assay [2], in assay [3], in [4], in assay [7] and in assay [6] was inactive.
With `CNCCC=C1c2ccccc2CCc2ccccc21`, the molecule was called inactive in assay [1], in assay [2], in assay [3], in assay [7] and in [6]. In assay [4], the AC50 is 35.8 µM (active).
For the molecule `CC(C)Cc1ccc([C@@H](C)C(=O)NS(C)(=O)=O)cc1`, the result in assay [1], in [2], in assay [3], in assay [5] and in assay [7] was inactive.
In the case of `C=C(C)C(=O)OCCCCCCCCCCCCC`, the call in assay [1], in assay [2], in assay [3], in assay [4], in assay [7] and in assay [6] was inactive.
As for `O=C(OCCO)c1ccccc1O`, the molecule was called inactive in assay [1], in assay [2], in assay [3], in assay [4] and in [6].
Take `CC12CCC(C(=O)C1=O)C2(C)C` (configuration not stated): the outcome in assay [1], in assay [2], in [3], in assay [5] and in assay [7] was inactive.
Consider `CCOc1ccc(C[C@H]2NC(=O)CCSSC[C@@H](C(=O)N3CCC[C@H]3C(=O)N[C@@H](CCCN)C(=O)NCC(N)=O)NC(=O)[C@H](CC(N)=O)NC(=O)[C@H]([C@@H](C)O)NC(=O)[C@H]([C@@H](C)CC)NC2=O)cc1` ([Mpa][dY](Et)ITNCP[Orn]G-NH2; disulfide 1-6), for which the molecule was called inactive in [1], in assay [2], in assay [3], in assay [4], in assay [7] and in assay [6].
Regarding `CCOC(C)(C)C`, the call in assay [1], in assay [2], in assay [3], in assay [4], in assay [7] and in assay [6] was inactive.
Take `CCN(CC)Cc1cc(Nc2ccnc3cc(Cl)ccc23)ccc1O`: the result in assay [1], in assay [2], in [3], in assay [4], in assay [7] and in assay [6] was inactive.
Turning to `CCOC(=O)c1ccc(NC(=O)CN2CCCCC2)cc1`, the molecule was called inactive in [1], in assay [2], in assay [3], in [5] and in assay [7].
On to `O=C(O)CCCc1c[nH]c2ccccc12`, for which the molecule was called inactive in [1], in [2], in assay [3], in assay [4], in [7] and in [6]. The outcome in [8], in assay [9] and in [10] was inactive.
Consider `CNCC(O)c1ccc(OC(=O)C(C)(C)C)c(OC(=O)C(C)(C)C)c1` (configuration not stated), for which the outcome in assay [1], in assay [2], in assay [3], in assay [4], in [7] and in assay [6] was inactive.
On to `OC[C@H](Cc1cccc(O)c1)[C@H](CO)Cc1cccc(O)c1`, for which the molecule was called inactive in assay [1], in [2], in [3], in assay [4] and in assay [7].
For the molecule `NC(=O)COCCN1CCN(C(c2ccccc2)c2ccc(Cl)cc2)CC1` (configuration not stated), the call in assay [1], in assay [2], in assay [3], in assay [4], in assay [7] and in [6] was inactive.
For the molecule `C=C(C)C(=O)OCCNC(C)(C)C`, the molecule was classed as inactive in assay [1], in assay [2], in [3], in [4], in assay [7] and in [8].
